From PubChem BioAssay
Shown is part of a subset that was picked to be rich in hits.
PTHR1 ag: activates the human parathyroid hormone receptor PTHR1; Q03431; HEK293 GP2 PTHR1 cells, GloSensor cAMP luminescence, 1 h; Potency, µM (doses to about 115 µM), hits mostly activators; 0.075% of 410,000 active; further: nearly all actives have a fitted effect of over 55% in size
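HEK-293-derived GP2 cells expressing PTHR1 and a GloSensor cAMP reporter, 3,000/well, plated overnight, given luciferin plus IBMX (each 0.5 mM as added) for 1 h at 37 °C, then compound for 1 h at 37 °C. Luminescence was read after 15 min at room temperature.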
RXFP1 antagonist: RXFP1 (human) relaxin receptor antagonism; Q9HBX9; HEK293-RXFP1, relaxin-stimulated cAMP HTRF, 30 min; hits give low values; activity change, negative = inhibition, % at 57.5 µM; 0.59% of 350,000 active;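 active means activity change of -60% or lower, but not beyond a set lower limit; inconclusive means change between -60% and -40%, or beyond the set limit; inactive means change above -40%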
TCR act: activates T cell receptor signaling; Potency, µM (highest dose often 9.22 µM), usual class: activators; AID 504894; 330,000 tested, under 10 active; primary human leukocytes, anti-CD3, IL-2 HTRF, 48 h
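Human primary leukocytes + a-CD3 beads + cpd, 48 hr; IL-2 in supernatant by HTRF (ex 320nm / em 665nm). No co-stimulatory signal supplied.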
NPSR antagonist: blocks cAMP signaling of the human neuropeptide S receptor; Q6W5P4; CHO-NPSR cells, cAMP TR-FRET, antagonist mode; Potency, µM (series often up to 38.3 µM), hits mostly inhibitors; 1% of 220,000 active; further: nearly all actives have a fitted effect of over 50% in size
RXFP1 agonist: agonists of human relaxin receptor RXFP1. AID 2676. Potency, µM (titrated, usually from 57.5 µM), actives largely listed as activators. HEK293T-RXFP1 cAMP TR-FRET, 30 min; response scale: percent of porcine relaxin response, buffer zero. 0.3% of 370,000 active; further: nearly all actives have a fitted effect of over 60% in size
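cAMP rise read by TR-FRET after 30 min, 37C compound exposure (up to 58 uM) in RXFP1-transfected HEK293 cells with Ro 20174 present. EC50 from Hill-equation fits, with 29 nM porcine relaxin as 100% and buffer as basal.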
TSHR antagonist: human thyrotropin receptor antagonism. TSHR-expressing cells, TSH-stimulated cAMP HTRF, 2 h; hits give low values. P16473. activity change, negative = inhibition, % at 11.5 µM. 0.2% of 330,000 active. AID 504810;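 active means activity change below a set negative limit, meaning inhibition stronger than a set level, cut at about -70% in these data; inconclusive means activity change between two set negative limits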
Target sequence (P16473 whole entry, looked up): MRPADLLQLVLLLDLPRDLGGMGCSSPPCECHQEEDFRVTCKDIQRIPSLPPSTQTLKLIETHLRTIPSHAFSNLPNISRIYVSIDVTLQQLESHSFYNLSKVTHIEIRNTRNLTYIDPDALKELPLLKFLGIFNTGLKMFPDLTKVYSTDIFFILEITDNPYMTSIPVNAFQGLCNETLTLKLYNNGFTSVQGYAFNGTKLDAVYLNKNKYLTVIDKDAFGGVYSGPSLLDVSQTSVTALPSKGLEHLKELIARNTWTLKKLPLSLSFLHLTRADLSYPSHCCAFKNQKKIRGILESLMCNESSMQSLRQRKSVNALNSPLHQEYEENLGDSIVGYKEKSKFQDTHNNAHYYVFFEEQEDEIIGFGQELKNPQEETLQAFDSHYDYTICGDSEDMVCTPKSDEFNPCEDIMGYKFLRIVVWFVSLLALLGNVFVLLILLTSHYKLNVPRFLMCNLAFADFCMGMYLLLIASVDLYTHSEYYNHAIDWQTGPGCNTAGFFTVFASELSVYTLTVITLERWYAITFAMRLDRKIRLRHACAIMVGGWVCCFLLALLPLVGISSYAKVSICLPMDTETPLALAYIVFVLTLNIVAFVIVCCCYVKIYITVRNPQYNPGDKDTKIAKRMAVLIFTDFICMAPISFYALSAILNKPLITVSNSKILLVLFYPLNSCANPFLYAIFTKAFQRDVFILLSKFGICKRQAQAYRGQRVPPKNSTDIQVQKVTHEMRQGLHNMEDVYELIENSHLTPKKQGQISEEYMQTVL
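Freshly harvested TSHR cells receive pin-tooled compound, then EC80 TSH at 4nM final. After 2 hours at 37 deg C, antibody in lysis buffer and cAMP-d2 are added; 30 minutes at ambient temperature precede the HTRF read.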
A number is an active result; n = inactive; u = inconclusive; x = no result given; ! = not confirmed by another sample; [ ] = another dose, or the depositor's remark. Unless noted, the call rests on the fitted dose curve; in most records, active means well fitted curve in the direction sought with a large enough effect; inconclusive means small, poorly fitted or top-dose-only effect, or another doubt; inactive means no such curve, though single readings can be large; an effect the other way counts as inactive or inconclusive.

SMILES | PTHR1 ag | RXFP1 antagonist | TCR act | NPSR antagonist | RXFP1 agonist | TSHR antagonist
CCc1ccccc1NC(=O)Cn1nnc2sc3c(c2c1=O)CCC(C(C)(C)C)C3 (centres undefined) | n | n | x | x | n | x
CCc1ccc(NC(=O)C2CCN(S(=O)(=O)c3ccc4[nH]c5c(c4c3)CCCCC5)CC2)cc1 | n | n | x | x | n | x
O=C1c2ccccc2C(=O)c2c(NCCCN(CCO)CCO)cccc21 | n | n | n | 13µM | n | n
CCn1c(=O)c2sccc2n2c(CCCC(=O)NCc3cccnc3)nnc12 | n | n | n | x | 18µM | n
CCC(=O)N1c2ccccc2CC1C(=O)NCCc1ccccc1OC (centres undefined) | n | n | x | x | n | x
Cc1cc(Cl)ccc1OCC(=O)NNC(=O)C1CCN(c2ncnc3sc(C)c(C)c23)CC1 | n | n | n | x | n | -72
O=C1CSc2ccc(C(=O)O)cc2N1 | n | -77 | n | n | n | n
COc1ccc(S(=O)(=O)N(CCc2ccccc2)CC(=O)Nc2cc(C)ccc2C)cc1 | n | x | x | x | n | x
CCOc1ccc(NC(=O)C(=O)NCC(c2cccnc2)N2CCc3ccccc32)cc1 (centres undefined) | n | -64 | x | x | n | x
C/C(=C1\CCOC(=O)S1)N(C=O)Cc1cnc(C)nc1N | x | n | x | x | x | x
CCN(CC)c1ccc(C(=O)O)cc1 | n | n | n | n | n | n
O=C(CN1C(=O)C2CC=CCC2C1=O)Nc1ccccc1N1CCCC1 (centres undefined) | n | n | n | x | n | n
CNC(=S)N/N=C1\C(=O)c2cccc3cccc1c23 | n | n | n | 3.2µM | n | n
O=c1oc2c(F)cc(F)cc2cc1S(=O)(=O)c1ccc(F)cc1 | n | n | x | x | n | x
Cc1cccc(-n2c(-c3csc(C)c3)n[nH]c2=S)c1 | n | -66 | n | n | n | n
N#C/C(=C\c1ccc([N+](=O)[O-])o1)C(=O)Nc1ccc(F)cc1 | n | -68 | n | n | n | n
CC(=O)C1=C(O)C(=O)N(c2ccc(O)cc2)C1c1cccc(F)c1 (centres undefined) | n | n | n | x | n | -80
CNc1c(NC(=O)c2ccc3c(c2)OCO3)c(=O)oc2ccccc12 | u | n | n | x | n | -135.9
CN1CCc2c(sc(NC(=O)CSc3ccc(F)cc3)c2-c2nc3ccccc3s2)C1 | n | -96 | x | x | n | x
CN1/C(=C\C=O)C(C)(C)c2ccccc21 | n | n | n | n | n | n
Cc1ccc(NC(=O)C2CCCN(c3cnccn3)C2)cc1Cl (centres undefined) | n | n | x | x | n | x
Cc1nnnn1/C(=C\c1ccccc1)C(=O)OCC(=O)Nc1ccc(Cl)cc1F | n | -63.7 | n | x | n | n
CC(Sc1ccc2ccccc2n1)C(=O)O (centres undefined) | n | n | n | u | 11.2µM | n
Nc1c(-c2nc(-c3cccs3)no2)nnn1-c1cccc(F)c1 | u | n | x | x | n | x
COc1cc(-c2ccno2)ccc1S(=O)(=O)N1CCN(c2ccc(C(C)=O)cc2)CC1 | n | n | x | x | n | x
SMILES | PTHR1 ag | RXFP1 antagonist | TCR act | NPSR antagonist | RXFP1 agonist | TSHR antagonist
Cc1ccc(N2CCN(C(=O)CCc3c(C)nc4ncnn4c3C)CC2)c(C)c1 | n | x | x | x | n | x
Cc1[nH]c2ccccc2c1SCCNC(=O)c1ccc(Br)o1 | n | -82 | n | n | n | n
CCOC(=O)c1c(-c2ccc(C)c(C)c2)csc1NC(=O)C1CC=CCC1C(=O)O (centres undefined) | n | n | n | 10µM | n | n
COc1cccc(C(=O)Oc2c(CN3CCOCC3)cc(Cl)c3cccnc23)c1 | n | n | n | 10µM | n | n
CCC(C(=O)Nc1ccccc1N1CCCC1)c1ccccc1 (centres undefined) | n | -68 | n | x | n | n
CC(C)S(=O)(=O)c1oc(-c2ccc(F)cc2)nc1S(=O)(=O)c1ccccc1 | n | -106 | x | x | n | x
CCOc1ccc(C(C)=O)cc1CN1C(=O)NC2(CCCCCC2)C1=O | n | -101 | n | x | n | n
O=C1/C(=C\c2cccc(O)c2O)SC(=S)N1Cc1ccccc1 | n | n | n | x | n | n
COc1ccccc1NC(=O)CCCc1nnc2n(C)c(=O)c3sccc3n12 | n | n | n | x | 4.5µM | n
CCn1c(=O)c2sccc2n2c(CCCC(=O)Nc3ccc(Oc4ccccc4)cc3)nnc12 | n | n | x | x | n | x
COc1cccc2c1C(=O)c1c(O)c3c(c(O)c1C2=O)C[C@@](O)(C(=O)CO)C[C@@H]3O[C@H]1C[C@H](N)[C@H](O[C@@H]2CCCCO2)[C@H](C)O1 | x | n | x | x | x | x
CC(C)S(=O)(=O)c1oc(-c2cccs2)nc1S(=O)(=O)c1ccc(F)cc1 | n | -79 | x | x | n | x
COc1ccc(/C=C2/SC(=S)N(c3ccc(S(=O)(=O)Nc4nccs4)cc3)C2=O)cc1 | n | -79.6 | n | n | n | n
O=[N+]([O-])c1cc(/C=N/O)ccc1Sc1ccccc1 | n | -60.1 | n | u | n | n
Cc1nc(C2CCCCC2)c(-c2ccc(S(N)(=O)=O)c(F)c2)o1 | x | n | x | x | x | x
O=C(CN1C(=O)C2CCCCC2C1=O)Nc1ccccc1N1CCCC1 (centres undefined) | n | -99 | n | x | n | n
CC(C)OCCCNC1=C(Cl)C(=O)c2ccccc2C1=O | n | n | n | 10µM | n | n
CC(=O)c1sc(N/N=C/c2cccc(O)c2)nc1C | n | x | n | n | n | n
CCN(CC)c1ccc(C(=C2C=CC(=[N+](CC)CC)C=C2)c2ccc(S(=O)(=O)O)cc2S(=O)(=O)[O-])cc1 | n | -90 | n | x | x | x
S=C(Nc1ccc(Cl)cc1)c1nc2ccccc2s1 | n | n | n | n | n | n
CC(C)Cn1c(SCc2cccc(F)c2)nc2ccsc2c1=O | n | x | x | x | n | x
CCn1c(O)c(N=NC(=S)NCC2CCCO2)c2ccccc21 (centres undefined) | n | n | n | 7.9µM | n | n
COc1cccc(CNC(=O)c2cc(C)nc3c2c(C)nn3-c2ccc(C)cc2)c1 | n | n | x | x | n | x
COc1cccc(Cn2c(=O)cc(C)c3c(C)nn(C)c32)c1 | n | n | x | x | n | x
COc1cc(C(=O)Nc2ccc3oc(-c4ccccc4)nc3c2)cc(OC)c1OC | n | -60 | x | x | n | x
CCCCOc1cccc(C2/C(=C(\O)c3ccc4c(c3)OCCO4)C(=O)C(=O)N2CCN2CCOCC2)c1 (centres undefined) | n | n | n | x | 25µM | n
Cc1cccc(NC(=S)NCc2cccn2C)c1 | n | n | n | u | n | n
CCOC(=O)Cn1c(=O)oc2cc(S(=O)(=O)N3CCN(c4ccccn4)CC3)ccc21 | n | x | n | n | n | n
CC1CCCC(NCC(O)COC(c2ccc(F)cc2)c2ccc(F)cc2)C1C (centres undefined) | n | -69 | n | n | n | n
O=C(OCc1ccccc1)N(CCCCN(CCCNCc1ccccc1)C(=O)OCc1ccccc1)CCCNCc1ccccc1 | n | -94 | n | x | x | x
